According to PubChem BioAssay (NCATS):
Values joined by “and” are separate entries in the source; they are usually repeats but may differ in a detail not shown here. Equal values may be shown once. Records with an inconclusive call do not appear. A call without a number means that no potency is given here. Values without a mark were called inactive. Active and inactive are the calls of the source. Calls come from the whole dose curve; as a rule, active = well fitted curve in the direction sought with a large enough effect; inconclusive = small, poorly fitted or top-dose-only effect, or another doubt; inactive = no such curve, though single readings can be large; an effect the other way counts as inactive or inconclusive.

Tests used:
[1] = molecular target: Aldehyde dehydrogenase, mitochondrial (Homo sapiens) (UniProt P05091); test: qHTS for Inhibitors of the Aldehyde Dehydrogenase Family (ALDH2) Primary screen (AID 2061308); note: nearly all actives have a fitted effect of over 55% in size; note: potency is the fitted concentration of half-maximal effect
[2] = molecular target: Retinaldehyde dehydrogenase 3 (Homo sapiens) (UniProt P47895); test: qHTS for Inhibitors of the Aldehyde Dehydrogenase Family (ALDH1A3) Primary screen (AID 2061315)
[3] = BET inhibitor-based combinations targeting novel dependencies in MECOM-rearranged (r) AML: SET-2 cell line (AID 2202231); details: SET-2 AML cells viability, CellTiter-Glo luminescence, 48 h; viability: active compounds read low, concentration not given here; note: nearly all actives have a fitted effect of over 35% in size; note: potency is the fitted concentration of half-maximal effect
Method in brief: (§1)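 Here, 11-point titrations of each agent were applied to 500 seeded cells and incubated 48 hr; CellTiter-Glo signal, scaled against DMSO and empty wells, was integrated as AUC, then Z-scored within the individual line.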

[4] = BET inhibitor-based combinations targeting novel dependencies in MECOM-rearranged (r) AML: OCI-AML3 cell line (AID 2202232); details: Potency: OCI-AML3 viability; note: nearly all actives have a fitted effect of over 35% in size; note: potency is the fitted concentration of half-maximal effect
Method in brief: as §1

[5] = BET inhibitor-based combinations targeting novel dependencies in MECOM-rearranged (r) AML: AML-191 cell line (AID 2202236; note: nearly all actives have a fitted effect of over 35% in size; note: potency is the fitted concentration of half-maximal effect)
Method in brief: as §1

[6] = BET inhibitor-based combinations targeting novel dependencies in MECOM-rearranged (r) AML: AML-194 cell line (AID 2202237; note: nearly all actives have a fitted effect of over 40% in size; note: potency is the fitted concentration of half-maximal effect)
Method in brief: as §1

[7] = BET inhibitor-based combinations targeting novel dependencies in MECOM-rearranged (r) AML: MV-4-11 cell line (AID 2202233); note: potency is the fitted concentration of half-maximal effect; nearly all actives have a fitted effect of over 45% in size
Method in brief: (§2)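 Normalized to DMSO and empty-well controls, the luminescence data from CellTiter-Glo after 48 hr drug exposure were fitted across 11 concentrations. Reported metrics are area under the dose-response curve and its Z-transformed form.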

[8] = BET inhibitor-based combinations targeting novel dependencies in MECOM-rearranged (r) AML: HNT-34 cell line (AID 2202234); note: nearly all actives have a fitted effect of over 35% in size; note: potency is the fitted concentration of half-maximal effect
Method in brief: as §2

[9] = BET inhibitor-based combinations targeting novel dependencies in MECOM-rearranged (r) AML: UCSD-AML1 cell line (AID 2202235); note: nearly all actives have a fitted effect of over 40% in size; note: potency is the fitted concentration of half-maximal effect
Method in brief: as §2

[10] = molecular target: Retinaldehyde dehydrogenase 3 (Homo sapiens) (UniProt P47895); test: qHTS for Inhibitors of the Aldehyde Dehydrogenase Family (ALDH1A3) Confirmatory screens (AID 2061311); note: nearly all actives have a fitted effect of over 60% in size; note: potency is the fitted concentration of half-maximal effect
[11] = molecular target: Aldehyde dehydrogenase 1A1 (Homo sapiens) (UniProt P00352); test: qHTS for Inhibitors of the Aldehyde Dehydrogenase Family (ALDH1A1) Confirmatory screens (AID 2061316); note: nearly all actives have a fitted effect of over 65% in size; note: potency is the fitted concentration of half-maximal effect

Cc1ccc(C(=O)Nc2ccc(CN3CCN(C)CC3)c(C(F)(F)F)c2)cc1C#Cc1cnc2[nH]ncc2c1
Potency [1]: inactive
Potency [2]: inactive
Potency [3]: 4.17 µM (active)
Potency [4]: 0.934 µM (active)
Potency [5]: 0.0934 µM (active)
Potency [6]: 0.148 µM (active)

Cc1ccc(NC(=O)c2ccc(CN3CC[C@H](N(C)C)C3)c(C(F)(F)F)c2)cc1Nc1nccc(-c2cncnc2)n1
Potency [1]: inactive
Potency [2]: inactive
Potency [4]: 2.04 µM (active)
Potency [7]: 8.11 µM (active)
Potency [8]: 0.0407 µM (active)
Potency [6]: 14.4 µM (active)

CCn1c(N)c(C(=O)NC)c(=O)c2ccc(C#CC(C)(O)COC)nc21 (stereo not drawn)
Potency [1]: inactive
Potency [2]: inactive
viability [3]: 91.1%
Potency [7]: 5.25 µM (active)
Potency [9]: inactive
Potency [5]: 23.5 µM (active)
Potency [6]: inactive

Cn1c(NC[C@@H](N)Cc2ccccc2)nc(-c2ccncc2)c(-c2ccc3ccccc3c2)c1=O
Potency [1]: inactive
Potency [2]: inactive
Potency [4]: 20.9 µM (active)
Potency [7]: 20.9 µM (active)
Potency [8]: 26.3 µM (active)
Potency [6]: 26.3 µM (active)

CC(C)NC(=O)COc1cccc(-c2nc(Nc3ccc4[nH]ncc4c3)c3ccccc3n2)c1
Potency [1]: inactive
Potency [2]: inactive
Potency [9]: inactive
Potency [6]: 16.6 µM (active)

C[C@@H]1COC(Nc2ccc3ncnc(Nc4ccc(OCc5nccs5)c(Cl)c4)c3c2)=N1
Potency [1]: inactive
Potency [2]: inactive
Potency [7]: 18.6 µM (active)
Potency [8]: 20.9 µM (active)
Potency [9]: 26.3 µM (active)

CCOc1ccccc1NC(=O)Nc1cc(C(=O)NCc2ccc(C)cc2)ccc1N1CCCC1
Potency [10]: inactive

O=C(c1ccc(/C=C/c2n[nH]c3ccccc23)cc1)N1CCNCC1
Potency [1]: inactive
Potency [2]: inactive
Potency [7]: 0.132 µM (active)
Potency [8]: 3.72 µM (active)
Potency [9]: 3.32 µM (active)
Potency [5]: 2.95 µM (active)

Cc1ccc(-n2c(=O)c3c(cnn3C)n(CC(=O)Nc3cccc(Cl)c3)c2=O)cc1
Potency [10]: inactive

Nc1ccccc1S(=O)(=O)Nc1cccc2cccnc12
Potency [1]: inactive
Potency [11]: inactive

COc1ccccc1-c1cc2c(nc1OC)nc(CC1CC1)n2C
Potency [10]: inactive

COc1cc(CNC(=O)c2ccc(NC(=O)N3CCCCc4ccccc43)cc2)cc(OC)c1OC
Potency [10]: inactive

O=C1Cc2cc(S(=O)(=O)N3CCN(c4ccc(O)cc4)CC3)ccc2N1
Potency [1]: inactive
Potency [11]: 11.3 µM (active)

COc1cc2c(cc1OC(C)C)[C@H](c1ccc(Cl)cc1)N(c1ccc(N(C)CC3CCC(N4CCN(C)C(=O)C4)CC3)cc1)C(=O)C2 (stereo partly drawn)
Potency [1]: inactive
Potency [2]: inactive
Potency [7]: 2.35 µM (active)
Potency [8]: 3.72 µM (active)
Potency [5]: 5.9 µM (active)
Potency [6]: 10.5 µM (active)

CC(/C=C/C(=O)NO)=C\[C@@H](C)C(=O)c1ccc(N(C)C)cc1
Potency [1]: inactive
Potency [3]: 0.372 µM (active)
Potency [7]: 0.417 µM (active)
Potency [8]: 0.934 µM (active)
Potency [5]: 1.18 µM (active)
Potency [6]: 1.18 µM (active)

O=C(CN1CCN(c2ccc(Cl)cc2)CC1)Nc1ccc(F)c(F)c1
Potency [10]: inactive

Cc1c(NC(=O)OCC2COCCN2)cn2ncnc(Nc3ccc4c(cnn4Cc4cccc(F)c4)c3)c12 (stereo not drawn)
Potency [1]: inactive
Potency [2]: inactive
Potency [9]: inactive
Potency [5]: 23.5 µM (active)

Cc1c[nH]c2ncnc(N3CCC(CN)(C(=O)Nc4cccc(OC(=O)N(C)C)c4)CC3)c12
Potency [1]: inactive
Potency [2]: inactive
Potency [7]: 1.86 µM (active) and 1.05 µM (active)
Potency [9]: inactive

COc1ccc(N2CCN(C(=O)CS(=O)(=O)c3cccc4nsnc34)CC2)cc1
Potency [10]: inactive

COc1ccc2[nH]c(S(=O)Cc3ncc(C)c(OC)c3C)nc2c1 (stereo not drawn)
Potency [1]: inactive
viability [3]: 97.7%
Potency [4]: inactive
Potency [8]: inactive
Potency [9]: inactive
Potency [5]: inactive
Potency [6]: inactive

Cn1cc(-c2cnn3c(N)c(Br)c(C4CCCNC4)nc23)cn1 (stereo not drawn)
Potency [1]: inactive
Potency [4]: 10.5 µM (active)
Potency [7]: 0.468 µM (active)
Potency [8]: 10.5 µM (active)
Potency [9]: 5.25 µM (active)

N#Cc1ccccc1NC(=O)Cn1cnc2onc(-c3cccc(F)c3)c2c1=O
Potency [10]: inactive

CCn1c(=O)c(-c2ccc(Cl)cc2Cl)cc2cnc(Nc3ccc(N4CCNCC4)c(F)c3)nc21
Potency [1]: inactive
Potency [2]: inactive
Potency [7]: 0.525 µM (active)
Potency [8]: 0.105 µM (active)
Potency [9]: 0.525 µM (active)

OCc1ccc(-c2ccc3nnc(-c4ccccn4)n3n2)cc1
Potency [10]: inactive

CC[C@H]1CN(C(=O)Nc2cccc(OC)c2)CC[C@H]1CC(=O)NCc1ccccc1
Potency [10]: inactive

O=C1Cc2cc(S(=O)(=O)N3CCN(c4ccccc4)CC3)ccc2N1
Potency [10]: inactive

CN(C)Cc1nnc(C2CC(NC(=O)c3ccc4scnc4c3)C2)n1C (stereo not drawn)
Potency [10]: inactive

[2H]C([2H])(Nc1nc(-c2ccccc2C([2H])(C([2H])([2H])[2H])C([2H])([2H])[2H])ncc1C)c1ccc(-n2ccnn2)cc1
Potency [1]: inactive
Potency [2]: inactive
Potency [9]: inactive
Potency [6]: inactive

Cc1cccc(-c2[nH]ncc2-c2ccc(F)c(-c3cnn(CCO)c3)c2)n1
Potency [1]: inactive
Potency [2]: inactive
Potency [9]: inactive
Potency [6]: inactive

CC(=O)N1CCN(c2ccc(N)cc2)CC1
Potency [1]: inactive
Potency [11]: 25.2 µM (active)

O=C(O)C1=CO[C@@H](O[C@@H]2O[C@H](CO)[C@@H](O)[C@H](O)[C@H]2O)[C@@H]2C(CO)=CC[C@H]12
Potency [1]: inactive
Potency [2]: inactive
Potency [8]: inactive
Potency [9]: inactive
Potency [5]: inactive
Potency [6]: inactive

O=C(O)c1ccc(Cn2c(SCc3ccc(F)cc3)nc3ccncc32)cc1
Potency [10]: inactive

CCOc1ccc(NC(=O)C(=O)NCCc2ccccc2)cc1
Potency [10]: inactive

COCCNC(=O)c1cc(-c2ccc(OC)cc2)nc2c1c(C)nn2-c1ccccc1
Potency [10]: 25.1 µM (active)

O=C(CCS(=O)(=O)c1cccc2nonc12)Nc1ccc(F)cc1F
Potency [10]: inactive

Cn1cc(-c2cnc(Nc3ccncc3)c3c2CCO3)cn1
Potency [10]: inactive

Cc1ccc(C(=O)c2cn(Cc3cccc(F)c3)c3nc(C)ccc3c2=O)cc1
Potency [10]: inactive

COc1ccc(NC(=O)N2CCC(CC(=O)NCc3ccccc3)C2)cc1OC (stereo not drawn)
Potency [10]: inactive

Cc1ccnc(NC(=S)N2CCN(c3cc(Cl)cc(Cl)c3)CC2)c1
Potency [1]: 2.24 µM (active)
Potency [11]: 5.65 µM (active)

Cc1cnc(Nc2ccc(F)cc2Cl)nc1-c1c[nH]c(C(=O)NC(CO)c2cccc(Cl)c2)c1 (stereo not drawn)
Potency [1]: inactive
Potency [4]: 4.68 µM (active)
Potency [7]: 0.296 µM (active)

c1cnc(-c2noc(-c3nc(-c4ccc5c(c4)OCO5)no3)n2)cn1
Potency [10]: inactive

C=CC(=O)Nc1cccc(Nc2nc(Nc3ccc(N4CCN(C(C)=O)CC4)cc3OC)ncc2C(F)(F)F)c1
Potency [1]: inactive
Potency [3]: 14.8 µM (active)
Potency [4]: 18.6 µM (active)
Potency [8]: 4.17 µM (active)
Potency [9]: 5.9 µM (active)
Potency [5]: 9.34 µM (active)
Potency [6]: 18.6 µM (active)

O=C(Cn1c(=O)n(Cc2cccs2)c(=O)c2cccnc21)Nc1ccccc1F
Potency [10]: inactive

CCOc1ccc(NC(=O)Nc2cc3c(cc2N2CCCCC2)n(C)c(=O)n3C)cc1
Potency [10]: inactive

CCc1cccc(C)c1NC(=O)CSc1nc2ccncc2[nH]1
Potency [10]: inactive

CCOc1ccc(NC(=O)CN2CCN(c3ccc(Cl)cc3)CC2)cc1
Potency [10]: inactive

Cc1cc(C)n2nc(SCC(=O)Nc3ccccc3C)nc2n1
Potency [10]: inactive
